# Measurements: PubChem BioAssay AID687021 (Broad Institute, 2013)
# Active and inactive are the calls of the source.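 How the source made its calls: active means compounds lowering luciferase light whose fitted half-effect concentration is at most twice the top tested dose; inconclusive means flat curve with 30 to 70% inhibition, or poor fit; inactive means the rest.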
# Assay: luciferase signal loss, tTA control fusion, HeLa F-luc tTA cells, dry powder, counter-screen for HIV Env fusion inhibitor project, dose response (AID 687021)
# Conditions: luciferase luminescence counterscreen; series mostly up to 35 µM
row,SMILES,outcome
1,Cc1noc(C)c1S(=O)(=O)Nc1cccc2c1O[C@H](CN(C)Cc1ccc(C(F)(F)F)cc1)[C@@H](C)CN([C@H](C)CO)C2=O,inactive
2,CCCOc1ccc(S(=O)(=O)NCc2cccnc2)cc1,inactive
3,Cc1noc(C)c1S(=O)(=O)Nc1cccc2c1O[C@@H](CN(C)Cc1ccc(C(F)(F)F)cc1)[C@H](C)CN([C@@H](C)CO)C2=O,inactive
4,CC(=O)Nc1ccc(NC(=O)CN(c2ccc(C34CC5CC(CC(C5)C3)C4)cc2)S(C)(=O)=O)cc1,inactive
5,CCOc1ccc(OCC)c(S(=O)(=O)NCc2ccncc2)c1,inactive
6,CCOc1ccc(S(=O)(=O)NCc2ccncc2)cc1,inactive
7,O=C(CCc1ccc(S(=O)(=O)N2CCOCC2)cc1)Nc1nc(COc2ccccc2)cs1,inactive
8,Cc1ccc(-c2nnc3ccc4c(C(F)(F)F)cc(C(F)(F)F)nc4n23)cc1,inactive
9,Cc1noc(C)c1S(=O)(=O)Nc1cccc2c1O[C@@H](CN(C)Cc1ccc(C(F)(F)F)cc1)[C@@H](C)CN([C@@H](C)CO)C2=O,inactive
10,C[C@@H]1CN([C@H](C)CO)C(=O)c2cccc(NS(=O)(=O)c3ccc(Cl)cc3)c2O[C@@H]1CN(C)Cc1ccc(Cl)c(Cl)c1,inactive
11,CCOc1ccc(S(=O)(=O)NCc2ccncc2)cc1OCC,inactive
12,Cn1c(C(=O)N2CCN(c3nc4ccccc4s3)CC2)cc2sccc21,inactive
13,CCOc1ccc(S(=O)(=O)NCc2ccccn2)cc1,inactive
14,C[C@H]1CCCCO[C@@H](CN(C)Cc2ccncc2)[C@@H](C)CN([C@@H](C)CO)C(=O)c2cc(NC(=O)Nc3ccccc3)ccc2O1,inactive
